# Source: PubChem BioAssay AID778 (Sanford-Burnham Center for Chemical Genomics, 2007)
# About 20,000 (21%) of roughly 96,000 compounds were called active.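 Rule for the calls: active = CYP2C19 inhibition above a set limit at 5 µM in the primary screen (cut at about 50% in these data); inactive = the rest.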 A selection follows.
# Target: Cytochrome P450 2C19 (Homo sapiens) (UniProt P33261)
# Assay: blockers of cytochrome P450 2C19 activity – biochemical, luminescence, ADME assay, primary screen (AID 778);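 note: plate controls were negative control wells for no effect and 2.5 mM tranylcypromine positive control for full effect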
# Details: CYP2C19 Supersomes, luciferin-H EGE luminescence, 30 min; at 5 µM; hits give high values
# Chain of Cytochrome P450 2C19 (Homo sapiens) (P33261 whole entry, looked up): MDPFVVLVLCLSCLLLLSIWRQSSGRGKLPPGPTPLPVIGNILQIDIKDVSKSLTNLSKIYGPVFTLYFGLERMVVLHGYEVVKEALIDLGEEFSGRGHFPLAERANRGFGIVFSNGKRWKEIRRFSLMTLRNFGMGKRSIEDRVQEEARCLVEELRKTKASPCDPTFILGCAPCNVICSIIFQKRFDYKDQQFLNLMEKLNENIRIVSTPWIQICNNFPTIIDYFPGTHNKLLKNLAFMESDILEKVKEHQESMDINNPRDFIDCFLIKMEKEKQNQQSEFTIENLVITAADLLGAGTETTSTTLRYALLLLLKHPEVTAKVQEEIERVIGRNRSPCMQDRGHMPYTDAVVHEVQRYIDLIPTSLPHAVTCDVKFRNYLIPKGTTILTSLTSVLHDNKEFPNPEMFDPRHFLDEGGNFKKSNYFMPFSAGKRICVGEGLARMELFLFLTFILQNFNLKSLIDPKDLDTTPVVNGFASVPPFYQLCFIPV
row,SMILES,inhibition
1,COC(=O)c1[nH]c2ccccc2c1NS(=O)(=O)c1ccc(OC)cc1OC,89.7% (active)
2,O=C(NCCOc1ccccc1)c1ccccc1,60.7% (active)
3,C=CCNc1nc(C)nc(OC)n1,-16.5% (inactive)
4,CC1CCCCN1CC(=O)NCc1ccc2c(c1)OCO2 (centres undefined),69.6% (active)
5,O=C(Nc1ccccc1C(F)(F)F)c1cc(-c2ccc(O)cc2)on1,6.8% (inactive)
6,COc1ccccc1N1CCN(C(=O)Cn2nnc(-c3cccs3)n2)CC1,46.2% (inactive)
7,O=C(NCc1ccc2c(c1)OCO2)c1cc2c(s1)CS(=O)(=O)C2,28.8% (inactive)
8,Cc1cccc(OCc2nnc(SCn3nnc4ccccc4c3=O)o2)c1,31.6% (inactive)
9,Cc1cccc2c(=O)n3c(nc12)CCCCC3,28.1% (inactive)
10,CCCCCCn1c(CN2CCCC(C)C2)nc2c1c(=O)n(C)c(=O)n2C (centres undefined),2.2% (inactive)
11,COc1ccc(CCn2nnnc2C(c2ccccc2)N2CCN(C)CC2)cc1OC (centres undefined),2.7% (inactive)
12,CCOc1ccc(S(=O)(=O)Nc2nc3cc(OC)ccc3s2)cc1,16.3% (inactive)
13,Cn1nc([N+](=O)[O-])nc1Sc1ccc(C(C)(C)C)cc1,97.1% (active)
14,CCc1c(C)nc(N2CCN(Cc3ccccc3)CC2)[nH]c1=O,2.4% (inactive)
15,CC(=O)N(CN1C(=O)C2CC=CCC2C1=O)c1cccc(Cl)c1 (centres undefined),46.5% (inactive)
16,Cc1ccc(NC(=O)C(C)c2cccc(C(=O)c3ccccc3)c2)cc1 (centres undefined),92.1% (active)
17,CC1CCN(C(NC(=O)c2ccco2)C(=O)c2ccccc2)CC1 (centres undefined),35.9% (inactive)
18,Cc1ccc2[nH]c(=O)c(-c3nc4c(C)cccn4c3NCc3ccco3)cc2c1,-0.9% (inactive)
19,CC/S(CC1CC1(Cl)Cl)=N\S(=O)(=O)c1ccc(C)cc1 (centres undefined),9.6% (inactive)
20,COc1ccccc1N1CCN(C(=O)c2ccc(S(=O)(=O)N3CCCCC3)cc2)CC1,28.3% (inactive)
21,CCOC(=O)c1nnn(-c2nc(OC)nc(N(C)C)n2)c1-c1ccccc1,27.7% (inactive)
22,O=C(Cc1ccc(S(=O)(=O)N2CCOCC2)s1)NCCC(c1ccccc1)c1ccccc1,41.9% (inactive)
23,CCN(CC(=O)NC1CCS(=O)(=O)C1)c1nc(-c2cccnc2)nc2ccccc12 (centres undefined),4.6% (inactive)
24,CC(=NCc1ccco1)c1c(C(F)(F)F)[nH]n(-c2nc3ccccc3s2)c1=O,28.3% (inactive)
25,COc1ccc(OC)c(/C=N/NC(=O)CSc2nnc(C)n2-c2ccccc2)c1,23.2% (inactive)

row,SMILES,inhibition
1,Cc1cc(S(=O)(=O)NC2CCCCC2)ccc1OCC(=O)NCc1cccnc1,20.8% (inactive)
2,O=C(c1ccc(F)cc1)c1c[nH]c(C(=O)NCc2cccnc2)c1,65.3% (active)
3,CCOCCCNC(=O)c1c[nH]c2cc(C)ccc2c1=O,-3.9% (inactive)
4,CN1CCN(S(=O)(=O)c2ccc(NC(=O)C3CCCO3)cc2)CC1 (centres undefined),3.5% (inactive)
5,COC(=O)c1ccc(/C=N\n2c(C)nnc2C)cc1,8.4% (inactive)
6,Cc1cc(=O)oc2cc(NC(=O)C3CC(=O)N(Cc4ccccc4)C3)ccc12 (centres undefined),52.5% (active)
7,COc1ccc(C(=O)N(Cc2ccc(N(C)C)cc2)C2CCS(=O)(=O)C2)cc1 (centres undefined),8.9% (inactive)
8,O=C(c1ccc2c(c1)N(Cc1ccc(F)cc1)C(=O)CS2)N1CCOCC1,23.9% (inactive)
9,O=C(CSc1n[nH]c(-c2cccnc2)n1)Nc1ccnc2ccccc12,15% (inactive)
10,CCCn1c(C(O)c2cc(OC)ccc2OC)nc2ccccc21 (centres undefined),74.3% (active)
11,Fc1ccc(CSc2nnc(-c3cc4c(s3)-c3ccccc3CC4)o2)cc1,31.9% (inactive)
12,Cc1ccc(NC(=O)Nc2ccc3oc(C)nc3c2)cc1,3% (inactive)
13,Cc1cccn2c(=O)c3cc(C(=O)N4COCC4(C)C)n(C)c3nc12,0.5% (inactive)
14,COc1ccc(S(=O)(=O)Nc2ccc3c(c2)OCO3)cc1Cl,100% (active)
15,COc1ccc(C(CC(=O)O)NC(=O)Cc2ccccc2)cc1 (centres undefined),-9.7% (inactive)
16,C=CCNC(=O)c1cc2nc(C3CC3)cc(C(F)F)n2n1,51.2% (active)
17,COc1ccc(-n2ncc3c(N4CCc5ccccc54)ncnc32)cc1,-2.2% (inactive)
18,CC1(C)CC(=O)c2cc(OCC(=O)NCC3CCCO3)ccc2O1 (centres undefined),16.2% (inactive)
19,CC(=O)N1Cc2ccccc2CC1C(=O)O (centres undefined),-21.6% (inactive)
20,CCCNC(=O)c1ccccc1NC(=O)CSCc1ccc(OC)cc1,45.7% (inactive)
21,O=C(NCCc1ccc2c(c1)OCCO2)c1cc2ccccc2o1,41.2% (inactive)
22,CCOc1ccc(C(=O)Nc2cc(OC)ccc2OC)cc1,77% (active)
23,O=C(CCc1ccccc1)NCc1cccnc1,18.2% (inactive)
24,O=c1onc(-c2cccs2)n1Cc1ccccc1,79.9% (active)
25,c1cnc(NC2C3CC4CC(C3)CC2C4)nc1 (centres undefined),26% (inactive)

row,SMILES,inhibition
1,COc1ccc(/C=C(/NC(=O)c2ccc(C)cc2)c2nc3ccccc3[nH]2)cc1OC,35.6% (inactive)
2,CC(=O)Nc1cc2ccc(OC(C)=O)cc2oc1=O,8% (inactive)
3,CCC(C(=O)Nc1ncccn1)(C(F)(F)F)C(F)(F)F,-8.1% (inactive)
4,CCC(C(=O)NC1CCCC1)N(C(=O)c1snc(C(N)=O)c1N)c1ccc2c(c1)OCCO2 (centres undefined),-2.4% (inactive)
5,CCCn1c(SCC(=O)Nc2cccc(C(=O)OCC)c2)nnc1-c1ccoc1C,32.5% (inactive)
6,CCCC(CCC(=O)OC)(C(=O)OCC)c1csc(N)n1 (centres undefined),73.6% (active)
7,CCc1ccc(NC(=O)CSc2nnc(-c3cnccn3)n2Cc2ccco2)cc1,21.4% (inactive)
8,CCCCCCSc1nsc(N)n1,45.3% (inactive)
9,O=C(NCc1ccco1)c1ccc(CS(=O)(=O)Cc2ccc(F)cc2)o1,42.4% (inactive)
10,COc1ccc2c(c1)OC(O)(C(F)(F)C(F)F)CC2=O (centres undefined),47.3% (inactive)
11,O=C(c1ccccn1)c1ncc(C(F)(F)F)cc1Cl,44.3% (inactive)
12,CC(C)(C)n1nnnc1C(c1cccs1)N(Cc1cccnc1)CC1CCCO1 (centres undefined),31.5% (inactive)
13,Cc1cc(=O)n2c3c(cccc13)CCC2,18.8% (inactive)
14,C=CCNC(=O)CCCOc1cccc(C)c1,17.5% (inactive)
15,CC(C)NC(=O)CSc1nnc(COc2ccccc2Cl)o1,60.8% (active)
16,CCOC(=O)c1c(-c2ccc(C)cc2C)csc1NC(=O)CSc1nnnn1C,27.2% (inactive)
17,Cc1cc(=O)oc2cc(OCC3CC(c4ccccc4Cl)=NO3)ccc12 (centres undefined),50.8% (active)
18,CCOC(=O)c1ccc(NC(=O)CSc2ncccn2)cc1,26.9% (inactive)
19,CCCCOc1ccc(CSC(=N)N)cc1[N+](=O)[O-],16.6% (inactive)
20,CC1CN(c2nc(-c3ccccc3)nnc2-c2ccccc2)CC(C)O1 (centres undefined),-3.1% (inactive)
21,O=S(=O)(NCc1ccccn1)c1ccc(Br)s1,61.6% (active)
22,COC(=O)C(NC(C)=O)(Nc1nc2c(s1)CCCC2)C(F)(F)F (centres undefined),39.3% (inactive)
23,CCCCNc1nc2c(c(=O)[nH]c(=O)n2C)n1CCOc1ccccc1,28.9% (inactive)
24,OCCNCCCCOc1ccccc1F,-2.2% (inactive)
25,CCOC(=O)c1cnc(-n2nc(C)cc2C)nc1-n1nc(C)cc1C,5.2% (inactive)

row,SMILES,inhibition
1,CCOC(=O)CSc1nnc(CNC(=O)c2cccs2)n1-c1ccccc1,-5.7% (inactive)
2,CCOC(=O)n1c(SCC(=O)N(CC)CC)nc2ccccc21,2.8% (inactive)
3,Cn1c(=O)c2c(nc(SCCNS(=O)(=O)c3ccccc3)n2C)n(C)c1=O,73.3% (active)
4,CS(=O)(=O)N(CC(=O)N1CCN(Cc2ccccc2)CC1)c1ccc2c(c1)OCCO2,17.4% (inactive)
5,O=C(C1=C(O)C(=O)N(Cc2ccccc2)C1c1ccco1)c1ccco1 (centres undefined),-22.3% (inactive)
6,CCOc1nnc(C)c2c(C)n(-c3cccc(Cl)c3)nc12,45.7% (inactive)
7,Cc1ccc(N2CCN(S(=O)(=O)N(C)C)CC2)cc1Cl,59.1% (active)
8,COc1ccc(CCN(C(=O)COc2ccccc2)c2nc(-c3ccccc3)cs2)cc1OC,35.3% (inactive)
9,CCOc1ccccc1-n1c(SCC(=O)N2CCCC2)nnc1-c1ccoc1C,2% (inactive)
10,COc1cccc2sc(Nc3nc(C)c(C(C)=O)s3)nc12,12.5% (inactive)
11,O=C(Nc1nncs1)c1ccccc1NS(=O)(=O)c1cccs1,46.2% (inactive)
12,COc1ccccc1Cn1c(=S)[nH]c2cc(C(=O)N3CCN(C)CC3)ccc2c1=O,-10.4% (inactive)
13,O=C(NCC(F)(F)F)Nc1nnc(C(F)(F)F)s1,-26% (inactive)
14,O=C(/C=C/c1cc2c(cc1Br)OCO2)NCc1ccc(Cl)cc1,-11.1% (inactive)
15,COc1cccc(Nc2nnc(SCC(=O)N3CC(C)OC(C)C3)s2)c1 (centres undefined),36% (inactive)
16,COC(=O)c1ccc(NC(=O)c2ccccc2NS(=O)(=O)c2ccccc2)cc1,41.7% (inactive)
17,CC1(C)CC(O)C(CCC(O)c2ccccc2)C(C)(C)N1 (centres undefined),-6.9% (inactive)
18,CC(NC(=O)c1cc(-c2ccccc2)on1)c1ccccc1 (centres undefined),13% (inactive)
19,CC1(C)NC(=O)N(CCCCSc2ccc(Cl)cc2)C1=O,87.5% (active)
20,CC(C)C(=O)NC(=S)Nc1ccccc1F,25.4% (inactive)
21,Cc1nc2ncnn2c(C)c1CCC(=O)N1CCN(C(=O)c2ccco2)CC1,-9.1% (inactive)
22,Cc1ccc2cc(C#N)c(SCC(=O)NCC3CCCO3)nc2c1C (centres undefined),-2.3% (inactive)
23,CC1(C)CC(=O)C(C2=NC(C)(C)Cc3ccccc32)=C(O)C1,13.7% (inactive)
24,Oc1ccc(-c2onc3ccc(Cl)cc23)cc1,19% (inactive)
